Only some compounds are listed: those with a hit (about 7% of all), similar ones and a draw of the others.
ADAM17 inh: inhibitors of human ADAM17 | P78536 | inhibition, % at 6.95 µM | recombinant ADAM17, EDANS/DABCYL FRET peptide cleavage | actives 0.83% (n = 370,000);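 active = inhibition above the mean of compounds lying between control limits plus 3 SD, set per campaign, cut at about 8.5% in these data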;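 also: 0% = DMSO-only wells as the low control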
Target sequence (P78536 215-824 limits assumed): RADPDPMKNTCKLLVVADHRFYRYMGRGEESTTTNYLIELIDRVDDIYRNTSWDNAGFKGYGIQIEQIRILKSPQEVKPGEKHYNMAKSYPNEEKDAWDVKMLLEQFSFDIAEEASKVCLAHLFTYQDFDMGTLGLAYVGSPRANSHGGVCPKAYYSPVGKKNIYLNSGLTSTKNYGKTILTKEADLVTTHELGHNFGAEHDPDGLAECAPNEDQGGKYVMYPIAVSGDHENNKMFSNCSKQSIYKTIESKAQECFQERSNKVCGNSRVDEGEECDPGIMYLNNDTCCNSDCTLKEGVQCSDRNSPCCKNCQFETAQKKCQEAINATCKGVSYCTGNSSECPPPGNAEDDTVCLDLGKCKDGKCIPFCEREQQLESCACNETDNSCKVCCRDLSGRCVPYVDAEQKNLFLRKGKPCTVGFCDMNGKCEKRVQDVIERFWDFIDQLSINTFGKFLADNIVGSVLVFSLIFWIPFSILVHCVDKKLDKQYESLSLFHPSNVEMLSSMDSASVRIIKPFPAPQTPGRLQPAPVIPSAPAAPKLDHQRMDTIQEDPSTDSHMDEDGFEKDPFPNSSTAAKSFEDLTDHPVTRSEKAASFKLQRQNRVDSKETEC
proKLK7 act: proKLK7 (human) activation, primary screen; P49862; purified proKLK7, EDANS-DABCYL substrate fluorescence; 100% is mature enzyme control, 0% vehicle; activation, % at 7 µM; actives 0.9% (n = 370,000);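 active = activation above the mean of all tested compounds plus 3 SD, computed per campaign excluding outliers beyond control limits, cut at about 13% in these data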
GRIN3A LBD mod: modulates the human NR3A ligand-binding domain; NR3A LBD differential scanning fluorimetry, Tm shift; 0% = protein alone, 100% = glycine-bound protein; Tm shift relative to glycine control, % at 25 µM; actives 2.5% (n = 340,000); AID 1259313;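 active = melting temperature shift of at least 10% of the positive control shift, at one fixed dose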
ADAM10 inh: ADAM10 inhibition, QFRET primary screen; actives 0.62% (n = 370,000); inhibition, % at 7 µM; recombinant ADAM10, EDANS/DABCYL FRET peptide cleavage, 3 h;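 active = inhibition above a per-campaign cutoff equal to the mean of compounds falling between control-based bounds plus 3 SD, cut at about 20% in these data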;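 also: 0% = DMSO wells while the 100% control is not disclosed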
rCAG RNA binder: binds r(CAG) RNA repeats; r(CAG) RNA repeat, TO-PRO-1 dye displacement fluorescence; inhibition, % at 3 µM; actives 1.3% (n = 370,000); AID 651821;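 active = inhibition above the plate cutoff, the mean of all test compounds on that plate plus 3 SD, cut at about 35% in these data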;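 also: 0% = DMSO alone and 100% = 100 µM mitoxantrone as full dye displacement; higher means more dye released from RNA so lower well fluorescence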
AHR act: human AHR activation; actives 2.5% (n = 320,000); AID 2796; P35869; AHR-responsive luciferase reporter cells, luminescence; activation, % at 5 µM; in the data active = activation above about 47%;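 also: 0% = vehicle wells and 100% = reference agonist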
ADAM10 ctr: counter-screen for ADAM17 exosite inhibitors: inhibitors of human ADAM10; shares compounds with ADAM17 inh; recombinant ADAM10, EDANS/DABCYL FRET peptide cleavage, 3 h; inhibition, % at 6.95 µM; actives 47% (n = 2,900);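 active = mean inhibition over the triplicate runs exceeds the activity threshold set in the earlier primary screen, cut at about 20% in these data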;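 also: 0% = DMSO wells and 100% = marimastat wells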
ADAM17 confirm: human ADAM17 inhibition, confirmation | shares compounds with ADAM17 inh | recombinant ADAM17, EDANS/DABCYL QFRET peptide cleavage | inhibition, % at 6.95 µM | actives 65% (n = 2,900) | AID 743257;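 active = mean inhibition across replicates above the hit cutoff set in the primary screen, cut at about 8.5% in these data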;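 also: 0% = DMSO wells and 100% = marimastat wells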
* hit, by the source's call; i = inactive; · = not tested or not shown.

SMILES | ADAM17 inh | proKLK7 act | GRIN3A LBD mod | ADAM10 inh | rCAG RNA binder | AHR act | ADAM10 ctr | ADAM17 confirm
CC(=O)Nc1cccc(-c2nc3ccc(NC(C)=O)cc3[nH]2)c1 | -280 | 8 | -6 | i | 0 | 6 | · | ·
CCCCn1nnnc1C(c1cc2ccccc2o1)N1CCN(c2cc(C)nc3ccccc23)CC1 (centres undefined) | 8.8* | -2 | · | 10 | 8 | · | -13 | 1
C[C@@H](c1ccccc1)N1C[C@H](COCc2ccccc2)Oc2cc(N3CC[C@@H](O)C3)ccc2S1(=O)=O | 10* | 0 | · | 12 | 6 | · | 16 | 6
NC(=NCCc1c[nH]c2ccccc12)NS(=O)(=O)c1ccc2ccccc2c1 | 9.9* | 0 | 9 | 15 | 9 | 19 | 18 | 9.4*
CCNC(=O)c1cc2c(=O)n3cccc(C)c3nc2n(CCc2ccccc2)c1=N | i | -4 | -2 | i | 9 | 31 | · | ·
COC(=O)[C@]12CCCCC=C1N(Cc1ccc3c(c1)OCO3)C(=O)[C@H](CC(=O)NCc1cccc(C(F)(F)F)c1)C2 | 4 | -1 | · | 5 | 3 | · | · | ·
Cc1ccc(C)c(OCCC(=O)Nc2cccc(S(=O)(=O)N3CCCCC3)c2)c1 | 9.3* | 1 | -2 | 18 | 1 | 1 | 40* | 21*
Cc1ccc(C)c(NC(=O)c2cccc(Oc3ccc([N+](=O)[O-])cc3Cl)c2)c1 | 9.0* | 1 | -2 | 19 | 1 | 3 | 29* | 16*
O=C(O)c1ccc(/C=N/Nc2nc3ccccc3[nH]2)cc1 | 3 | 0 | -1 | 9 | 3 | 15 | · | ·
COc1ccc(OC)c(NC(=O)CCC(=O)Nc2nnc(C(C)C)s2)c1 | 12* | -1 | 0 | 1 | 1 | 4 | -10 | -3
CCCCCCCCN1C(=O)[C@@H](CC(=O)NCCC(C)C)C[C@@]2(C(=O)OC)C1=C[C@H](COCc1ccccc1)O[C@@H]2C | 2 | 0 | · | 5 | 8 | · | · | ·
Cc1ccccc1C(=O)N[C@H](C(=O)N1CCC[C@H]1C(=O)NCc1ccccc1)c1ccccc1 | -2 | 0 | · | -3 | 0 | · | · | ·
Cc1ccc(C(=O)NC(=S)/C=C2\N(C)c3ccccc3C2(C)C)cc1 | 18* | 1 | 2 | 16 | -3 | -3 | 26* | 13*
CN1CCN(C(=O)/C(=C/c2ccccc2)c2ccccc2)CC1 | 8.7* | 0 | -1 | 4 | 0 | -5 | -9 | -4
Clc1ccc(OCCOCCOc2cccc3cccnc23)c(Br)c1 | 8.9* | 0 | -5 | 13 | -4 | 14 | 12 | 13*
Cc1cc(C)cc(NC(=O)c2cccn2-c2ncc(C(F)(F)F)cc2Cl)c1 | 17* | 0 | -12 | 19 | 0 | 6 | 9 | 5
CC(C)C(=O)Nc1nc(-c2ccccc2)ns1 | 0 | 0 | -38 | 0 | -3 | 42 | · | ·
Cc1ccccc1NC(=S)N/N=C/c1ccc(O)cc1O | -8 | -7 | 5 | -23 | 10 | 16 | · | ·
CCOC(=O)/C(=N/Nc1ccccc1)c1csc(Nc2ccccc2)n1 | 11* | -1 | 26* | 1 | 34 | 36 | 10 | 8
CCCCCCC(=O)n1ccc2ccc(-c3ccc4ccn(Cc5ccc(OC)cc5)c4c3)cc21 | -13 | 0 | · | -25 | 18 | · | · | ·
COC(=O)C1CN(Cc2ccccc2)CCS(=O)(=O)N1Cc1ccc(Cl)cc1 (centres undefined) | 2 | 0 | · | 4 | 2 | · | · | ·
COC(=O)C1CCC(CNC(=O)C(Cc2ccc3c(c2)OCO3)NC(C)=O)CC1 (centres undefined) | 4 | 1 | · | -4 | 3 | · | · | ·

Screening results deposited in PubChem by several laboratories.
